# Results taken from PubChem BioAssay AID588342 (National Center for Advancing Translational Sciences (NCATS), 2011).
# “And” between values parts separate entries of the source, which are not always exact repeats. Equal values may be shown once. The campaign covered roughly 360,000 compounds. About 25,000 (6.9%) were called active. Not shown: some 9% with an inconclusive outcome. Calls come from the whole dose curve; as a rule, active = well fitted inhibition curve with a large enough effect; inconclusive = small, poorly fitted or top-dose-only effect; inactive = flat fitted curve, though single readings scatter. The list comes from a sample in which actives are over-represented; it also holds similar structures and randomly drawn compounds. A call without a number means that no potency is given here. Where a structure was tested more than once in an assay, its records may differ in their call.
# Target: Luciferin 4-monooxygenase (Photinus pyralis) (UniProt P08659)
# Experiment: qHTS profiling assay for firefly luciferase inhibitor/activator using purifed enzyme and Km concentrations of substrates (counterscreen for miR-21 project); note: nearly all actives have a fitted effect of over 55% in size
# Conditions: purified FLuc, luminescence inhibition; series mostly up to 57.5 µM
# Method in brief: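 Purified P. pyralis luciferase, 10 nM final, with Km-level 10 uM D-luciferin and 10 uM ATP in 50 mM Tris acetate pH 7.5, 10 mM Mg acetate, 0.01% Tween-20, 0.05% BSA; 6-point qHTS titration about 60 µM downward; luminescence read.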
# Potency is the fitted concentration of half-maximal effect.
# Chain of Luciferin 4-monooxygenase (Photinus pyralis) (P08659 whole entry, looked up): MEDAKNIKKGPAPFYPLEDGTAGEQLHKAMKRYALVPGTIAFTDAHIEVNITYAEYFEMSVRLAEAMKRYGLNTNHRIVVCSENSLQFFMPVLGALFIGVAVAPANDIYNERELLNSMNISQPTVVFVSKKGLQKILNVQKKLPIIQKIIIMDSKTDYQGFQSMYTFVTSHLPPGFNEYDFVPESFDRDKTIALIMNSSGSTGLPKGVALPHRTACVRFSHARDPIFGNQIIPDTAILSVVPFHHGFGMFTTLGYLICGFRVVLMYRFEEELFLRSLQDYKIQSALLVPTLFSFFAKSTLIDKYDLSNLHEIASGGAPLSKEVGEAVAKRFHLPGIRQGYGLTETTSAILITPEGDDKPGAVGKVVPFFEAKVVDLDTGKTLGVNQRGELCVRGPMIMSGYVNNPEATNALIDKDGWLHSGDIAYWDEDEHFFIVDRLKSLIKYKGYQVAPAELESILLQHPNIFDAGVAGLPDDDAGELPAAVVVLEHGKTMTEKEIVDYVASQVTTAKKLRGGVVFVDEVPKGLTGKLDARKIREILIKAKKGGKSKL
Compound,Potency,"activity change, negative = inhibition"
CCOc1ccc(N=C2NC(=O)S/C2=C\c2ccc(O)cc2)cc1,inactive,–
COCCn1c(C)cc(C(=O)CSc2ncnc3sc4c(c23)CCC4)c1C,–,8.69% [at 2.3 µM] (inactive)
CCOc1ccc(NC(=O)C2CCN(S(=O)(=O)c3cc(-c4noc(C)n4)ccc3C)CC2)cc1,inactive,–
Cc1ccc2c(c1)c1ncn(Cc3ccc(F)cc3)c(=O)c1n2C,inactive,–
COC(=O)c1sccc1NC(=O)COc1ccc(Cl)cc1,inactive,–
Cc1cccc(-n2ncc3c(N4CCc5ccccc54)ncnc32)c1,0.536 µM (active),–
Cc1ccsc1C(=O)NC1CCCCC1C (stereo not drawn),inactive,–
O=C(C1CCN(c2nnc(-n3cccc3)s2)CC1)N1CCc2ccccc2C1,inactive,–
Cc1ccccc1CN1CCC(CNC(=O)c2cc3ccc4cccnc4c3[nH]2)CC1,inactive,–
COc1cc(NS(=O)(=O)c2cccs2)cc(OC)c1,inactive,–
COc1ccc(Cn2c(C(=O)O)c(CNCc3cccc(OC)c3)c3ccc(C)cc32)cc1,inactive,–
O=C(Nc1nsc(-c2ccccc2)n1)c1ccncc1,19 µM (active),–
CCOC(=O)c1cccc(NC(=O)C(Cc2ccccc2)NS(=O)(=O)c2cccc3nsnc23)c1 (stereo not drawn),inactive,–
Fc1ccc(CSc2nc(NCc3ccccc3)c3ccccc3n2)cc1,inactive,–
CC1CCCCC12NC(=O)N(CC(=O)OCC(=O)NCc1ccc(F)cc1)C2=O (stereo not drawn),inactive,–
Cc1cccc(C)c1OCCN1CCOCC1,inactive,–
C=CCn1c(SCc2ccc(C(=O)NCCO)cc2)nc2ccccc2c1=O,inactive,–
Cc1ccccc1NC(=O)Cn1c(=O)n(CCc2ccccc2)c(=O)c2ccccc21,inactive,–
CC(=O)NN1C(=O)c2ccccc2NC1c1ccccc1 (stereo not drawn),inactive,–
Cc1ccc(-n2c(SCC(=O)c3ccccc3)nc3c([nH]c4ccccc43)c2=O)cc1,inactive,–
CC(C)Nc1nnc(SCC(=O)c2c[nH]c3ccccc23)s1,inactive,–
CCOc1cc(CNC(=O)c2sc3ncnc(N(C)C4CCCCC4)c3c2C)ccc1OC,inactive,–
COc1ccc(S(=O)(=O)NCC(c2ccc(N(C)C)cc2)N2CCc3ccccc32)cc1OC (stereo not drawn),inactive,–
Cc1ccc(NS(=O)(=O)c2ccc3c(c2)CC(=O)N3)cc1Cl,inactive,–
CCN(Cc1ccccc1)C(=O)CCS(=O)(=O)c1ccc2c(c1)oc(=O)n2C,inactive,–
O=C(O/N=C(/c1ccccc1)c1ccncc1)c1ccccc1[N+](=O)[O-],inactive,–

Compound,Potency,"activity change, negative = inhibition"
Cc1ccc(-c2nc3cccc(C)n3c2Nc2ccc3c(c2)OCCO3)cc1,inactive,–
c1ccc2c(NC3C4CC5CC(C4)CC3C5)nc(N3CCOCC3)nc2c1 (stereo not drawn),inactive,–
Oc1cccc(/C=N/Nc2ccc(Cl)nn2)c1O,8.49 µM (active),–
Clc1cccc(N=C2NN=C(c3ccc4c(c3)OCCO4)CS2)c1,2.13 µM (active),–
Cc1ccc(N/C=C/C(=O)c2ccccc2)cc1C,0.151 µM (active),–
CCc1ccc(CN(C)C(C)C(=O)Nc2ccc(S(=O)(=O)N3CCCC3)cc2)cc1 (stereo not drawn),inactive,–
O=C(O)/C=C/c1cn(-c2ccccc2)nc1-c1cccs1,21.3 µM (active),–
CCOC(=O)N1CCC(NC(=O)c2cnn3ccccc23)CC1,inactive,–
Cc1cc(C(=O)N/N=C\C(Br)=C\c2ccccc2)c(C)o1,8.49 µM (active),–
Cc1ccccc1NC(=S)NC(=O)Cc1ccc(Cl)cc1,inactive,–
O=C(CN1C(=O)COc2ccc(S(=O)(=O)N3CCCCCC3)cc21)N1CCN(c2cccc(C(F)(F)F)c2)CC1,inactive,–
O=C(CSc1ccccc1)Nc1nnc(/C=C/c2ccccc2)s1,inactive,–
CC(C)N(Cc1nnc(-c2ccc(Cl)cc2)o1)C(=O)C1=COCCO1,inactive,–
CCc1ccc(Oc2coc3cc(OC(=O)c4cc5ccccc5oc4=O)ccc3c2=O)cc1,inactive,–
COc1cccc(NC(=O)c2ccc3nc(CCc4ccccc4)oc3c2)c1,23.9 µM (active),–
Cc1ccc(S(=O)(=O)N(C)CC(=O)OCC(=O)Nc2ccccc2)cc1,inactive,–
CCOc1cccc(-c2nn3c(-c4ccccn4)nnc3s2)c1,inactive,–
COc1ccc(-c2c(C)c3ccc(O)c(CN4CCCC4)c3oc2=O)cc1OC,inactive,–
CCOc1ccc(NC(=O)C2CCCN(C(=O)Nc3ccccc3)C2)cc1 (stereo not drawn),inactive,–
CN(C)c1ccc(-c2nnc(-c3cccnc3)o2)cc1,9.53 µM (active),–
COc1ccc(CC(=O)Nc2sc(Cc3ccccc3)c(C)c2C(N)=O)cc1,inactive,–
COc1ccccc1-c1sc2ccccc2c1-c1ccc(Br)nc1,inactive,–
CN(C(=O)COc1nnc(-c2cccs2)c(-c2cccs2)n1)c1ccccc1,inactive,–
Cc1ccc(-n2nnnc2CNC(=O)c2ccccc2C)cc1C,inactive,–
COc1ccc(/C=N/N(C)C2=NS(=O)(=O)c3ccccc32)cc1OC,inactive,–
Cc1ccn2c(=O)c(NC(=O)c3cccc4ccccc34)c(C)nc2c1,inactive,–

Compound,Potency,"activity change, negative = inhibition"
COc1cccc2cc(C(=O)NCc3ccc(C)cc3)c(=N)oc12,5.36 µM (active),–
Cc1cccc(N2CCN(S(=O)(=O)c3ccc4[nH]c5c(c4c3)CCCCC5)CC2)c1C,inactive,–
Cc1ccc(-c2noc(CSc3nnc(-c4ccncc4)n3-c3ccc(F)cc3)n2)cc1,inactive,–
Cc1cccc(NC(=O)c2ccc([N+](=O)[O-])o2)c1,inactive,–
COc1ccc(OC)c(S(=O)(=O)Nc2c(C)nn(C)c2C)c1,inactive,–
COc1ccc(N2C(=O)CCC(C(=O)Nc3ccccn3)C2c2ccc(OC)c(OC)c2)cc1 (stereo not drawn),inactive,–
O=C(COC(=O)c1ncc(Cl)c(Cl)c1Cl)NCc1ccccc1,inactive,–
Cc1cc(=O)n2[nH]c(-c3sccc3-n3c(C)ccc3C)cc2n1,inactive,–
Cc1cc(NS(=O)(=O)c2ccc(NC(=O)c3cccnc3)cc2)nc(C)n1,inactive,–
COC(=O)c1ccc(C(=O)OC)c(NC(=S)N2CCN(c3ccc(F)cc3)CC2)c1,inactive,–
Cn1cccc1/C=N/NC(=O)c1ccc(OC(F)(F)C(F)F)cc1,12 µM (active),–
Cn1c(=O)c2c(SCC(=O)NCC3CCCO3)nc(-c3ccccc3F)nc2n(C)c1=O (stereo not drawn),inactive,–
COc1cccc(C2C(C(=O)Nc3ccc(C)cc3C)=C(C)Nc3c(C(=O)Nc4ccccc4)cnn32)c1 (stereo not drawn),inactive,–
Cc1ccc(S(=O)(=O)N(C)C)cc1NC(=O)CN1c2cccc3cccc(c23)S1(=O)=O,inactive,–
COc1ccccc1-c1nn(Cc2ccccc2)cc1C(=O)N1CCN(c2ncccn2)CC1,inactive,–
CCc1ccc(CNC(=O)c2cc3cc4ccc(OC)cc4nc3o2)cc1,inactive,–
Cc1ccc(C(=O)N/C(=C/C=C/c2ccccc2)C(=O)NCc2ccco2)cc1,inactive,–
COc1ccc(-c2cc(=O)c3c(O)cc(O[C@@H]4O[C@H](CO[C@@H]5O[C@@H](C)[C@H](O)[C@@H](O)[C@H]5O)[C@@H](O)[C@H](O)[C@H]4O)cc3o2)cc1O,inactive,–
COc1ccc(-c2cc(NCc3ccc(F)cc3)n3cnnc3n2)cc1,inactive,–
COc1ccc(/C(N)=N/OC(=O)Oc2ccccc2)cc1,inactive,–
O=C(NC1CCCC1)c1cc(-c2ccccc2)on1,5.36 µM (active),–
Cc1cc(C)c(NC(=O)Cn2c(SCC(=O)NCc3ccccc3)nc3ccccc32)c(C)c1,inactive,–
Cc1ccc(C)c(NC2=NCC(=O)N2c2ccc3c(c2)OCCO3)c1,inactive,–
CCC(=O)N1CCc2cc(Br)cc(S(=O)(=O)CCC(=O)N3CCN(c4ccc(F)cc4)CC3)c21,inactive,–
CC(NC(=O)COC(=O)c1cc(=O)[nH]c2ccccc12)c1ccccc1 (stereo not drawn),inactive,–
COc1ccc(C(=O)NC(=S)NC2CCCCC2)cc1,15.1 µM (active),–

Compound,Potency,"activity change, negative = inhibition"
Cc1cc(C)cc(OCC(=O)Nc2nc(-c3ccc(F)cc3)ns2)c1,inactive,–
COc1cccc(OC)c1OCCN1CCN(C(=O)c2ccco2)CC1,inactive,–
Cc1ccc(Cl)cc1NC(=O)NC1COc2ccccc2C1 (stereo not drawn),inactive,–
CN(Cc1ccco1)S(=O)(=O)c1nnc(NC(=O)c2ccccc2)s1,inactive and 23.9 µM (active),–
CC(=O)c1nn(-c2ccc(OC(F)(F)F)cc2)nc1Nc1ccccc1,0.379 µM (active),–
Cc1cccc(NC(=O)/C(=C\c2ccco2)NC(=O)c2ccccc2)c1,inactive,–
Cc1ccc2nc(COc3cccc(NC(=O)c4cccc(Cl)c4)c3)cc(=O)n2c1,inactive,–
O=C(CSc1ncnc2scc(-c3ccccc3)c12)NCc1ccc2c(c1)OCO2,inactive,–
O=C(COc1ccc(Br)cc1F)NC1CCN(Cc2ccccc2)CC1,inactive,–
Cc1ccccc1NC(=O)Cn1c(=O)n(Cc2ccco2)c(=O)c2ccc(C(=O)NC3CCCC3)cc21,inactive,–
Cc1onc(-c2ccccc2Cl)c1C(=O)NCCn1ccc2ccccc21,inactive,–
O=C(NN=C1CCC(=NNC(=O)c2cccnc2)CC1)c1cccnc1,inactive,–
O=C(O)CCn1c(Cc2ccccc2)nc2ccccc21,inactive,–
O=C(NCCc1ccco1)c1nn(Cc2ccccc2)c(=O)c2ccccc12,inactive,–
C=CCSc1ccc(S(=O)(=O)N2CCN(C)CC2)cn1,inactive,–
Cn1nnc2c(N3CCN(c4ccccc4)CC3)ncnc21,inactive,–
Cc1ccc(NC(=O)c2oc3ccccc3c2NC(=O)Cc2cccs2)cc1,inactive,–
O=C(NCCc1ccccc1)C(=O)NCC(c1ccco1)S(=O)(=O)c1ccccc1 (stereo not drawn),inactive,–
O=C(CCn1ccc2cc(S(=O)(=O)N3CCCC3)ccc21)NCc1cccc(Cl)c1,inactive,–
CCc1ccccc1OCC(=O)Nc1ccc2c(c1)OCCO2,10.7 µM (active),–
O=c1oc(/C=C/c2ccccc2)nc2ccccc12,inactive,–
COc1cccc(-c2coc3cc4oc(=O)c(CC(=O)O)c(C)c4cc23)c1,19 µM (active),–
Cn1ccc(NC(=O)Nc2ccc(Cl)cc2)n1,16.9 µM (active),–
COC(=O)c1ccccc1NC(=O)c1ccc(COc2ccccc2Cl)o1,inactive,–
COc1ccc(-c2c(C#Cc3ccccc3)c3ccccc3n2C)cc1,12 µM (active),–
